Consider one compound from the supplement of paper PMC11732987, “Enantioselective OTUD7B fragment discovery through chemoproteomics screening and high-throughput optimisation” (Communications Chemistry, 2025).

Unmarked numbers belong to inactive results.

What all share (assay): log2 ratio of Biotin-Ahx-Ub-VS probe labelling (fragment/DMSO); higher = less target engagement (more negative = stronger competition), active = hit call of the paper (q ≤ 0.05, log2 ratio ≤ -1)
Holding throughout (conditions): compound concentration: 200 uM; treatment time: 3 h

The target in one experiment is T1, OTUD6B (UniProt Q8N6M0).
T1 sequence (whole entry): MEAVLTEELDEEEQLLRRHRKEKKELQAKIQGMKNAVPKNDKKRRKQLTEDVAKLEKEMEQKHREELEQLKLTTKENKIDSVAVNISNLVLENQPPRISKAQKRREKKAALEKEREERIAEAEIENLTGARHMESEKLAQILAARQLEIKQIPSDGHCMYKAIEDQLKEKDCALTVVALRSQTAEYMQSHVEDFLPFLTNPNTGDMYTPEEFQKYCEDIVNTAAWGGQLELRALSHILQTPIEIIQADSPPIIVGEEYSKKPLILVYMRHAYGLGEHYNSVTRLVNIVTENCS
The essentials: (§1)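 HEK293T lysate in Tris/CHAPS/IGEPAL buffer with protease inhibitors (495 µg per sample) was given fragment at 200 µM or vehicle for 3 h, in triplicate. It then received Biotin-Ahx-Ub-VS at 0.5 µM final for 1 h. Labelled DUBs were NeutrAvidin-enriched, digested with LysC and trypsin, and run by diaPASEF LC-MS/MS. Values are average log2 fragment/vehicle ratios by unpaired t-test on global-median-normalised Spectronaut quantities of proteins with ≥2 unique peptides.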

Another experiment concerns the target T2, OTUD7B (UniProt Q6GQQ9).
T2 sequence (whole entry): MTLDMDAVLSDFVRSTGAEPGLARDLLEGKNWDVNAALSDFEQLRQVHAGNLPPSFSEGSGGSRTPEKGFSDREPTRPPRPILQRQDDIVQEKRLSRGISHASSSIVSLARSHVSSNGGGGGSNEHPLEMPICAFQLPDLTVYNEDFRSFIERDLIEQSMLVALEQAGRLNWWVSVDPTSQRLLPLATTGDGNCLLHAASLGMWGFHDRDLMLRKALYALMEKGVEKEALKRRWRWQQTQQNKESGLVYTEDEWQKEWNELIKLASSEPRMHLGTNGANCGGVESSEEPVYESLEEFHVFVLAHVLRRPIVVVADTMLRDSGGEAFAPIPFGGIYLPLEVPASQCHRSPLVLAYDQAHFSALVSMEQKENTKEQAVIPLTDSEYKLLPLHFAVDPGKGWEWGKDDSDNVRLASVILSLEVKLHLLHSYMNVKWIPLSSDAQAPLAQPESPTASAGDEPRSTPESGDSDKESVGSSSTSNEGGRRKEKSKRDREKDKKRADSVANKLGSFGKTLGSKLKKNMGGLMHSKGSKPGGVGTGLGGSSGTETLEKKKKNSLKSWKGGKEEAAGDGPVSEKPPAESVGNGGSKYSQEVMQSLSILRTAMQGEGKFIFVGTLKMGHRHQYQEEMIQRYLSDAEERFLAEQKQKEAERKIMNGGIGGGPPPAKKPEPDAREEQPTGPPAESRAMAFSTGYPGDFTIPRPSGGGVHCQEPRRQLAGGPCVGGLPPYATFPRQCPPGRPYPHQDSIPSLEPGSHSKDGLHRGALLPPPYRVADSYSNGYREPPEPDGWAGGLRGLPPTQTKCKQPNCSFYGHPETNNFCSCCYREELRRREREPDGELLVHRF
An outline of the steps: as §1

In a further experiment the target is PRPF8 (UniProt Q6P2Q9). The essentials:
as §1

A further experiment has as its target T3, PSMD7 (UniProt P51665).
T3 sequence (whole entry): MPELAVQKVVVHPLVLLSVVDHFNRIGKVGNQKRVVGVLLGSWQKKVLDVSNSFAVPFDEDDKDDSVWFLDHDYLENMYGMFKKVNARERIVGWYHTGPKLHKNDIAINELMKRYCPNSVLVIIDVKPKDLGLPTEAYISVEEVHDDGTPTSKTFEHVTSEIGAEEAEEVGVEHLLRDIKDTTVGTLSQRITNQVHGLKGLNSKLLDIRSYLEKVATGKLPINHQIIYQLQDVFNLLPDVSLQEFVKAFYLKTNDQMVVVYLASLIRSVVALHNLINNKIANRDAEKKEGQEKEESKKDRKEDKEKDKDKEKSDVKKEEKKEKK
The essentials: as §1

A further experiment concerns the target UCHL1 (UniProt P09936). An outline of the steps:
as §1

The target of a further experiment is T4, UCHL3 (UniProt P15374).
T4 sequence (whole entry): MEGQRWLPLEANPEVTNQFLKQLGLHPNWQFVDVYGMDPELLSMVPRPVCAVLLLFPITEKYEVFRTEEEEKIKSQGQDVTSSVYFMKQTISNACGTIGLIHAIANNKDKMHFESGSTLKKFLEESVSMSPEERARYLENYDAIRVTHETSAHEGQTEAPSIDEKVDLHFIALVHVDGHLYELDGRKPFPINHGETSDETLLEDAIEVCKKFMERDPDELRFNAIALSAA
The essentials: as §1

The target in a further experiment is T5, UCHL5 (UniProt Q9Y5K5).
T5 sequence (whole entry): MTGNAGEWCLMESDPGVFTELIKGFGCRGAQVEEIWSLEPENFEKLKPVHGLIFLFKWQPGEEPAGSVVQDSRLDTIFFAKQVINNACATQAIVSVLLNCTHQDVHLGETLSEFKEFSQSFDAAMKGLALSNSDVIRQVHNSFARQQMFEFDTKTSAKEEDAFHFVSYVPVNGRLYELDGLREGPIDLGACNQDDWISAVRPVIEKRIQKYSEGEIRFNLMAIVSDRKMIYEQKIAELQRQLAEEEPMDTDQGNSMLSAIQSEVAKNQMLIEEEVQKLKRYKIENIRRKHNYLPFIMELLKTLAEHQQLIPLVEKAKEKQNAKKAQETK
The essentials: as §1

The target in a further experiment is USP10 (UniProt Q14694). An outline of the steps:
as §1

The next experiment has as its target T6, USP15 (UniProt Q9Y4E8).
T6 sequence (whole entry): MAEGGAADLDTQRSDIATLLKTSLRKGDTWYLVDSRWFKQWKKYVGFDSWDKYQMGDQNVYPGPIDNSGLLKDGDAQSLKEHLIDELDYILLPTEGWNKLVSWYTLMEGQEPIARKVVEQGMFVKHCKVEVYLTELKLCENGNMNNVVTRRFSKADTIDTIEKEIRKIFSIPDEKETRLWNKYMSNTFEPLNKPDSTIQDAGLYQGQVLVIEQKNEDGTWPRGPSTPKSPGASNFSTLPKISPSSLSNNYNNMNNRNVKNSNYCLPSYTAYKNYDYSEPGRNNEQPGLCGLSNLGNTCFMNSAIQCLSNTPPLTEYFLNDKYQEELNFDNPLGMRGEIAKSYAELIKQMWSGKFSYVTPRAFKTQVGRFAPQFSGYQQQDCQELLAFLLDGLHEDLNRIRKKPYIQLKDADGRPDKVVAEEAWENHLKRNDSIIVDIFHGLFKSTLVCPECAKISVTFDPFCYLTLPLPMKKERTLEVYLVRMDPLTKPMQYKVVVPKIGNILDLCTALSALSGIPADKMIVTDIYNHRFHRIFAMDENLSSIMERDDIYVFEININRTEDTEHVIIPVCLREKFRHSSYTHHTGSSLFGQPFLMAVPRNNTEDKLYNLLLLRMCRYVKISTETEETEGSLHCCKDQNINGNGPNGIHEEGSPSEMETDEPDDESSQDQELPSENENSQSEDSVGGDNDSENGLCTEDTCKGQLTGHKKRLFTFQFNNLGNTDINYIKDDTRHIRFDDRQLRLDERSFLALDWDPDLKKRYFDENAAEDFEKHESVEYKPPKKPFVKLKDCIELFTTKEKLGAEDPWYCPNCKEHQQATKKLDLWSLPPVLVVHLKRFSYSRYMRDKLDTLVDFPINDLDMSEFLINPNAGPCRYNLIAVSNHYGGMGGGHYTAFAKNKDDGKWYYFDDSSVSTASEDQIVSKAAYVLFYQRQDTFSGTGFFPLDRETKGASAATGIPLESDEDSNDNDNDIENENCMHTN
The essentials:
as §1

Sequence of UCHL1 (P09936 whole entry, looked up): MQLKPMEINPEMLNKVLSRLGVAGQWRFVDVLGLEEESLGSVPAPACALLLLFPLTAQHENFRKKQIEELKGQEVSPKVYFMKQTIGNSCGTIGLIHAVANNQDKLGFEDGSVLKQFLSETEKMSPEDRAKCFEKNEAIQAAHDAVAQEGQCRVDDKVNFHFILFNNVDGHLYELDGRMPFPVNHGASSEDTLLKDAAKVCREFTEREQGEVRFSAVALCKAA
Sequence of USP10 (Q14694 whole entry): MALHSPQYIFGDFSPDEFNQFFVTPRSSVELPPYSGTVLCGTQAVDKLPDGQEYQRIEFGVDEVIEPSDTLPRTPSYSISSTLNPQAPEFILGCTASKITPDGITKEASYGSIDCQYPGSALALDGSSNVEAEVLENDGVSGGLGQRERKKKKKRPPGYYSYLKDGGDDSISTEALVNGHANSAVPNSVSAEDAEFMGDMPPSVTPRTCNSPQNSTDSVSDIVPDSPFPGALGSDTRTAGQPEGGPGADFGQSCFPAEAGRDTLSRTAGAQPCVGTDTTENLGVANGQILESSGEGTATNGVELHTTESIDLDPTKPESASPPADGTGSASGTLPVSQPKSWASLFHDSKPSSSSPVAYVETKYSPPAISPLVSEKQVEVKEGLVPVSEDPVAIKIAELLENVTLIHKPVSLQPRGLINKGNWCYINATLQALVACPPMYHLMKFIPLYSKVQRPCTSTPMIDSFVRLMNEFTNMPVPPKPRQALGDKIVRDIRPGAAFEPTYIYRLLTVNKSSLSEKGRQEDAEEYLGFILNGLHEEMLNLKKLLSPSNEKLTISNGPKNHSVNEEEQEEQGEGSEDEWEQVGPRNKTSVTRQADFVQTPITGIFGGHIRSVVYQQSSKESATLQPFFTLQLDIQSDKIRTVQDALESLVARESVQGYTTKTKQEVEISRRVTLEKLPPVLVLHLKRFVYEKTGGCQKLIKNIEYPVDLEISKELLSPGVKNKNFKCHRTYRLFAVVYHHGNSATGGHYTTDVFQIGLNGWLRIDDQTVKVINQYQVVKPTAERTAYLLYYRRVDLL

On to `O=C(CCl)Nc1cccc(NC(=O)c2ccccc2)c1`, for which the “log2 ratio of Biotin-Ahx-Ub-VS probe labelling” value is 0.292 with OTUD6B; -0.595 with OTUD7B; 0.0439 in the experiment with PRPF8; 0.102 with PSMD7; -1.07 (active) with UCHL1; -0.427 with UCHL3. Also, the entries for the “log2 ratio of Biotin-Ahx-Ub-VS probe labelling” value with UCHL5, with USP10 and with USP15 were 0.221, -0.0488 and -0.0163, respectively.
